From PubChem BioAssay (NCATS)
Records with an inconclusive call do not appear. A call without a number means that no potency is given here. Calls of active or inactive are those of the source. Calls come from the whole dose curve; as a rule, active = well fitted cell-killing curve with a large enough effect; inconclusive = small, poorly fitted or top-dose-only effect, or effect the other way; inactive = no such curve, though single readings can be large or run the other way.

Assay: Quantitative High-Throughput drug screen in 47 multiple myeloma cell lines against the NCATS MIPE library collection: FR4_PLB cell viability assay (AID 1918924; note: nearly all actives have a fitted effect of over 35% in size)
Settings: FR4_PLB myeloma cells viability, CellTiter-Glo ATP, 48 h; series mostly up to 45.8 µM
Excerpt: PI: Beverly A. Mock Ph.D.
Laboratory of Cancer Biology and Genetics,
Center for Cancer Research, National Cancer Institute,
National Institute of Health, Bethesda, Maryland
Drug resistance and disease progression are common in multiple myeloma (MM) patients, underscoring the need for new therapeutic combinations. […] We hypothesized that effective combinations would reduce MYC expression and enhance p16 activity. […] These preclinical data identify potentially useful drug combinations for evaluation in drug-resistant MM and reveal potential mechanisms of combined drug sensitivity.
Described herein is the primary MIPE qHTS used to cherrypick compounds. Validated compounds were then further tested for potential synergistic activiy.
[1] Peat TJ, Gaikwad SM, Dubois W, Gyabaah-Kessie N, Zhang S, Gorjifard S, Phyo Z, Andres M, Hughitt VK, Simpson RM, Miller MA, Girvin AT, Taylor A, Williams D, D'Antonio N, Zhang Y, Rajagopalan A, Flietner E, Wilson K, Zhang X, Shinn P, Klumpp-Thomas C, McKnight C, Itkin Z, Chen L, Kazandijian D, Zhang J, Michalowski AM, Simmons JK, Keats J, Thomas CJ, Mock BA. Drug combinations identified by high-throughput screening promote cell cycle transition and upregulate Smad pathways in myeloma. Cancer Lett. 2023 Aug 1;568:216284. doi: 10.1016/j.canlet.2023.216284. Epub 2023 Jun 24. PMID: 37356470; PMCID: PMC10408729.
SEQUENCE No. (e.g., 1, 2, 3, etc.); […] (e.g., Cells, Incubation, Reagent, etc.); VALUE and DESCRIPTION.
1; Cells; 5 uL; white, solid bottom 1536-well Greiner assay plate.
2; Compounds; 23 nL; Kalypsis pin tool (Wako USA) equipped with a 1536-well pin head to transfer to the assay plates.
3; Incubation; 48 hours; 37C incubation.
4; Reagent;5uL; CellTiter Glo (Promega).
5; Detector; 425V; Luminescence; Viewlux PerkinElmer.
NOTES (numbers refer to Sequence numbers above)
1. The cell-based screening methods employed in this study were like those previously published. Briefly, the corresponding myeloma cell lines were screened in 1,536-well plates with 500 cells, 5-uL per well for inhibition of cell viability (assessed by measuring ATP levels with CellTiterGlo).
2. NCATS MIPE 4.0 library of approved and investigational drugs were added using the Kalypsis pin tool. Wells treated with DMSO only for 100% viability and media only wells for 0% viability were used as controls.
3. The assay plates were covered and incubated for 48 hours in a 37C, 5% CO2 incubator with controlled humidity.
4. After 48 hours, CellTilter-GloTM luminescent substrate mix (Promega) reagent was added to the assay plate and plates we incubated for 5 min at room temperature.
5. Signal was measured as median relative luminescence units on a ViewLux (PerkinElmer) multiplate reader.
[1] Heske CM, Davis MI, Baumgart JT, Wilson K, Gormally MV, Chen L, Zhang X, Ceribelli M, Duveau DY, Guha R, Ferrer M, Arnaldez FI, Ji J, Tran HL, Zhang Y, Mendoza A, Helman LJ, Thomas CJ. Matrix Screen Identifies Synergistic Combination of PARP Inhibitors and Nicotinamide Phosphoribosyltransferase (NAMPT) Inhibitors in Ewing Sarcoma. Clin Cancer Res. 2017 Dec 1;23(23):7301-7311. doi: 10.1158/1078-0432.CCR-17-1121. Epub 2017 Sep 12. PMID: 28899971; PMCID: PMC6636827.
Potency is the fitted concentration of half-maximal effect.

Row | Structure (SMILES) | Potency
1 | CCCCc1oc2ccc(NS(C)(=O)=O)cc2c1C(=O)c1ccc(OCCCN(CCCC)CCCC)cc1 | 16.6 µM (active)
2 | CNCC[C@H](Oc1cccc2ccccc12)c1cccs1 | 3.72 µM (active)
3 | NCCCC(O)(P(=O)(O)O)P(=O)(O)O | inactive
4 | CCCCS(=N)(=O)CCC(N)C(=O)O (stereo not given) | inactive
5 | COc1cccc(N(C)C(=S)Oc2ccc3c(c2)CCCC3)n1 | inactive
6 | Cc1onc(-c2ccccc2Cl)c1C(=O)N[C@@H]1C(=O)N2[C@@H]1SC(C)(C)[C@@H]2C(=O)O | inactive
7 | NC(=O)c1cccc(N)c1 | inactive
8 | S=P(N1CC1)(N1CC1)N1CC1 | inactive
9 | N[C@@H](Cc1ccc(O)c(O)c1)C(=O)O | inactive
10 | O=C(O)C1CCCN(CCC=C(c2ccccc2)c2ccccc2)C1 (stereo not given) | inactive
11 | Nc1[nH]c(=O)ncc1F | inactive
12 | CC(=O)[C@H]1CC[C@H]2[C@@H]3CC=C4C[C@@H](O)CC[C@]4(C)[C@H]3CC[C@]12C | inactive
13 | COc1ccc2c(c1)c(CC(=O)OCC(=O)O)c(C)n2C(=O)c1ccc(Cl)cc1 | inactive
14 | COC(c1ccccc1)(c1ccccc1)[C@H](Oc1nc(C)cc(C)n1)C(=O)O | inactive
15 | CCn1cc(C(=O)O)c(=O)c2cc(F)c(N3CCNCC3)cc21 | inactive
16 | COc1cc(NCc2ccc3nc(N)nc(N)c3c2C)cc(OC)c1OC | 16.6 µM (active)
17 | CN(CCOc1ccc(CC2SC(=O)NC2=O)cc1)c1ccccn1 (stereo not given) | inactive
18 | Nc1nc(=S)c2[nH]cnc2[nH]1 | 1.66 µM (active)
19 | COc1cc([C@@H]2c3cc4c(cc3[C@H](O)[C@H]3COC(=O)[C@H]23)OCO4)cc(OC)c1OC | inactive
20 | COc1ncnc(NS(=O)(=O)c2ccc(N)cc2)c1OC | inactive

Row | Structure (SMILES) | Potency
21 | NC1(c2ccc(-c3nc4ccn5c(=O)[nH]nc5c4cc3-c3ccccc3)cc2)CCC1 | inactive
22 | CC(C)OC(=O)OCOP(=O)(CO[C@H](C)Cn1cnc2c(N)ncnc21)OCOC(=O)OC(C)C | inactive
23 | CS(=O)(=O)c1ccc([C@@H](O)[C@@H](CO)NC(=O)C(Cl)Cl)cc1 | inactive
24 | C[C@@H](NCCCc1cccc(C(F)(F)F)c1)c1cccc2ccccc12 | inactive
25 | Nc1ccc(S(=O)(=O)Nc2ccccn2)cc1 | inactive
26 | CC[C@H](C)C(=O)O[C@H]1C[C@@H](C)C=C2C=C[C@H](C)[C@H](CC[C@@H]3C[C@@H](O)CC(=O)O3)[C@H]21 | 11.8 µM (active)
27 | CN1CCN(c2c(F)cc3c(=O)c(C(=O)O)cn4c3c2OCN4C)CC1 | inactive
28 | Cc1ccnc2c1NC(=O)c1cccnc1N2C1CC1 | inactive
29 | CC1=CC(=O)c2ccccc2C1=O | 26.4 µM (active)
30 | OC(Cn1cncn1)(Cn1cncn1)c1ccc(F)cc1F | inactive
31 | O=C(O)c1cccnc1 | inactive
32 | CC(C)C[C@H](NC(=O)[C@H](CCc1ccccc1)NC(=O)CN1CCOCC1)C(=O)N[C@@H](Cc1ccccc1)C(=O)N[C@@H](CC(C)C)C(=O)[C@@]1(C)CO1 | 0.0083 µM (active)
33 | COc1cnc(NS(=O)(=O)c2ccc(N)cc2)nc1 | inactive
34 | CN1CCCC(n2nc(Cc3ccc(Cl)cc3)c3ccccc3c2=O)CC1 (stereo not given) | 23.5 µM (active)
35 | CCc1c2c(nc3ccc(OC(=O)N4CCC(N5CCCCC5)CC4)cc13)-c1cc3c(c(=O)n1C2)COC(=O)[C@]3(O)CC | 0.935 µM (active)
36 | CN(C)c1ccc(C(=C2C=CC(=[N+](C)C)C=C2)c2ccc(N(C)C)cc2)cc1 | 0.132 µM (active)
37 | CCCc1nc(C)c2c(=O)[nH]c(-c3cc(S(=O)(=O)N4CCN(CC)CC4)ccc3OCC)nn12 | 8.33 µM (active)
38 | N=C(N)c1ccc(OCCCCCOc2ccc(C(=N)N)cc2)cc1 | 18.7 µM (active)
39 | CCCOc1ccc(C(=O)OCCN(CC)CC)cc1N | inactive
40 | Cn1nnc2c(C(N)=O)ncn2c1=O | inactive
